Compound activity (PubChem)
The list is not random: actives were taken first. Their share in the collection is about 19%.
DT40 TDP1 no CPT: qHTS for Inhibitors of human tyrosyl-DNA phosphodiesterase 1 (TDP1): qHTS in cells in absence of CPT; DT40 Tdp1-/- hTDP1 cells, no CPT, ATP luminescence, 48 h; Potency, µM (doses to about 46.2 µM), without a hit: at the top dose activity change, negative = growth inhibition, hits mostly inhibitors; 420,000 tested, 15% active; AID 686978, 2013; note: potency is the fitted concentration of half-maximal effect; nearly all actives have a fitted effect of over 55% in size
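Cells were dispensed at 400 per well, compounds added by pin tool, plates incubated ≥48 hr at 37 °C, then CellTiter-Glo added for 30 min at room temperature before luminescence reading. Line: DT40 Tdp1-/- complemented with hTDP1; camptothecin omitted.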
ELG1 DNA repair: blocks ELG1-dependent DNA repair in HEK293T cells. Potency, µM (doses to about 46.1 µM), without a hit: at the highest dose activity change, negative = inhibition, hits mostly inhibitors. AID 504467. HEK293T ELG1-luciferase reporter, luminescence, 16 h; DNA damage induced by 5-fluorouridine. 330,000 tested, 2.3% active; note: potency is the fitted concentration of half-maximal effect; nearly all actives have a fitted effect of over 55% in size
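Cells (2,000 per well) received 5-fluorouridine plus test compound or DMSO and were incubated 16 hr at 37 °C, 5% CO2. Luciferase activity was read by luminescence 30 min after ONE-Glo addition; signal suppression marked inhibition of damage-induced ELG1 function.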
IL1B secr inh: blocks inflammasome-driven IL-1 beta release. 360,000 tested, 4.7% active. activity change, % at 57.5 µM. THP-1 LPS/ATP IL-1B secretion, AlphaLISA, 16 h; active compounds read low. AID 743279; in the data active = activity change below about -50%; inconclusive = mostly about -30% to -49%
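THP-1 cells pretreated 1 hr with compounds (up to 57.5 uM final), then stimulated with LPS (250 ng/mL final) plus ATP (1.25 mM final); secreted IL-1B measured by AlphaLISA after 16 hr, decreased signal indicating inhibition.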
TDP1 cell CPT: growth inhibition of DT40 Tdp1-/-;hTDP1 cells with camptothecin (screen for TDP1 inhibitors). chicken DT40 Tdp1-/-;hTDP1 cells + 20 nM CPT, ATP luminescence, 48 h. AID 686979. 420,000 tested, 12% active. Potency, µM (titrated, usually from 46.2 µM), for the others: at the top dose activity change, negative = growth inhibition, most hits filed as inhibitors; note: potency is the fitted concentration of half-maximal effect; nearly all actives have a fitted effect of over 55% in size
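Chicken DT40 Tdp1-/- cells stably complemented with human TDP1 were seeded at 400 cells/well in medium containing 20 nM camptothecin, exposed to pin-transferred compounds, and grown at 37 °C for at least 48 hr. Viability was read as ATP luminescence.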
HT1080 IDH1KD tx: kills HT-1080 cells with IDH1 knockdown; HT-1080 IDH1 knockdown viability, ATP luminescence, 48 h; 360,000 tested, 2% active; Potency, µM (doses to about 46.1 µM), inactives show at the top dose activity, negative = toxicity, most hits filed as cytotoxic;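 note: potency is the fitted concentration of half-maximal effect; 0% = DMSO wells and -100% = cell-free medium wells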
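IDH1KD HT-1080 cells, 750/well, RPMI + 5% FBS; compound pinned after 2 h settling; 48 h, 37 °C; CellTiter-Glo luminescence; % activity normalised to DMSO and no-cell wells; curves fitted, classed by r2 and efficacy.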
HT1080-NT tox: kills 2HG-producing HT-1080-NT fibrosarcoma cells. HT-1080-NT fibrosarcoma viability, CellTiter-Glo ATP luminescence, 48 h. Potency, µM (highest dose often 46.1 µM), for inactives: top-dose activity, negative = less viability, hits mostly cytotoxic. 360,000 tested, 1.6% active. AID 686970;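 note: NT is the 2HG producing partner of a matched IDH1 knockdown line; potency is the fitted concentration of half-maximal effect; 0% = DMSO-treated cells and -100% = media-only wells without cells; nearly all actives have a fitted effect of over 55% in size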
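A 48-hour cytotoxicity screen used HT-1080-NT cells plated 2 hours before compound delivery. ATP-based CellTiter-Glo luminescence measured viability, normalized to DMSO and no-cell controls.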
Numbers without * were called inactive; ? = inconclusive; nt = no result given; ! = repeats disagree; [ ] = dose if it differs, or a comment. Unless noted, calls come from the whole dose curve; as a rule, active = well fitted curve in the direction sought with a large enough effect; inconclusive = small, poorly fitted or top-dose-only effect, or another doubt; inactive = no such curve, though single readings can be large; an effect the other way counts as inactive or inconclusive. Unless noted, % is set by controls: 0 for no effect and ±100 for the full control effect.

SMILES	DT40 TDP1 no CPT	ELG1 DNA repair	IL1B secr inh	TDP1 cell CPT	HT1080 IDH1KD tx	HT1080-NT tox
Cc1cccnc1C1=NOC(Cc2ccccc2)C(=O)N1Cc1ccccc1F (stereo not given)	?	nt	-0.2	?	-2.3%	-0.3%
Cc1cc(N2CCN(c3cccc(C(F)(F)F)c3)CC2)n2nc(-c3ccccc3C)nc2n1	16.4µM*	nt	nt	18.4µM*	nt	nt
C[C@H](NC(=O)c1nc[nH]c1C(=O)NCCCCCNC(=O)OC(C)(C)C)C(=O)OC(C)(C)C	16.4µM*	5.17µM*	2.7	18.4µM*	-18.7%	-13.1%
Cc1ccc(N(Cc2cc3ccc(C)cc3[nH]c2=O)S(=O)(=O)c2ccccc2)cc1	?	13.4%	-19.4	4.1%	0.6%	5.8%
Cc1noc(C)c1-c1nccc(N(C)C)n1	-1.5%	nt	nt	2.1%	nt	nt
O=[N+]([O-])c1ccc(N/N=C/c2c[nH]c3ccccc23)cc1	16.4µM*	?	-90.4*	?	?	-25.1%
CCOC(=O)C(CC)n1nc(C)c2c(C)n(-c3ccc(C)cc3)nc2c1=O (stereo not given)	16.4µM*	nt	nt	18.4µM*	nt	nt
COC(=O)c1ccccc1NC(=O)C1CCCN(S(=O)(=O)c2ccc(OC)cc2)C1 (stereo not given)	11.6µM*	?	8.7	18.4µM*	0.6%	1.3%
CCCS(=O)(=O)N1CCC(C(=O)NCCCN2CCC(Cc3ccccc3)CC2)CC1	-10.8%	8.6%	10.8	-11.6%	-6.5%	-1.1%
Nc1[nH]c(=S)[nH]c(=O)c1N=O	-9.8%	nt	nt	-5.3%	nt	nt
CCc1nc2ccc(C(=O)Nc3ccc(OC)c(OC)c3)cn2c1N(CC)CCOC	?	nt	-15.7	?	7.1%	11.7%
CC[N+](CC)(CC#Cc1ccccc1)CC(=O)c1ccc(Cl)cc1	5.8µM*	-6.6%	-3.2	5.8µM*	-9.9%	-0.2%
COc1ccc(OC)c(/C=C/c2cc3ccccc3cn2)c1	5.01µM*	nt	nt	5.01µM*	nt	nt
COc1ccccc1N1CCN(Cc2cnc3ccc(Cl)cn23)CC1	13µM*	0.3%	22.4	23.1µM*	-0.9%	9.3%
COC(=O)N/N=C\c1c(C)[nH]n(-c2ccccc2)c1=O	-13.3%	-5.7%	7.8	1.6%	-3.5%	15.8%
CCOC(=O)Cc1cc(=O)n2[nH]c(C)c(-c3ccc(OC)cc3)c2n1	?	4.8%	-8.7	?	-1.6%	1.5%
OCCN1CCN(CC/C=C2/c3ccccc3CSc3ccccc32)CC1	?	nt	0.0	?	-21.3%	-9.7%
S=C(NCc1ccccc1)Nc1cccc2ccccc12	18.4µM*	7.1%	-0.2	18.4µM*	-9.0%	-20.6%
COC(=O)c1ccccc1NC(=O)C(C)Oc1ccccc1 (stereo not given)	5.8µM*	-0.4%	15.5	7.31µM*	-23.0%	-4.2%
N#CC1(C(N)=O)OC12CCS(=O)(=O)c1ccccc12 (stereo not given)	-52.1%	nt	5.8	-17.7%	1.3%	2.2%
COc1ccc(-c2sc(Nc3ccccc3)n[n+]2-c2ccc(F)cc2)c(C)c1C	10.3µM*	?	-11.4	7.31µM*	-25.1%	?
COCCn1c(C)cc(C(=O)CSc2ccc3ccccc3n2)c1C	?	?	-4.0	?	-13.6%	-16.2%
COc1ccc(C2N(S(=O)(=O)c3ccccc3)CCN2S(=O)(=O)c2ccc(C)cc2)cc1 (stereo not given)	14.1µM*	1.7%	32.7	15.8µM*	-2.5%	2.0%
O=C(NCCc1ccc(Cl)cc1)c1nnc(Cc2ccc(F)cc2)o1	3.4%	nt	nt	0.3%	nt	nt
Cc1ccc(NC(=O)CC(=O)c2ccccc2)cc1C	?	?	-12.3	?	-9.2%	9.1%
SMILES	DT40 TDP1 no CPT	ELG1 DNA repair	IL1B secr inh	TDP1 cell CPT	HT1080 IDH1KD tx	HT1080-NT tox
COc1cc(-c2cc(C)c3cccc(OC)c3n2)cc2c1OCCN(C(=O)CCn1ccc(C)n1)C2	23.1µM*	nt	nt	-15.6%[9.04 µM]	nt	nt
CCOC(=O)N1CCN(Cc2nc3cc(NC(=O)CC(C)C)ccc3n2C)CC1	?	-24.4%	9.7	-22.7%	5.6%	3.9%
CC(C)CCn1c(SCC(=O)N2CC(=O)Nc3ccccc32)nc2scc(-c3cccs3)c2c1=O	?	0.2%	2.3	-3.7%	2.8%	3.2%
CC(=O)Nc1cc(-c2ccc(N)cc2)cn2c(-c3cccc(C(F)(F)F)c3)cnc12	16.4µM*	nt	-9.9	16.4µM*	-16.9%	-2.5%
Cc1ccc(CNC(=O)CN(C(=O)N2CCN(C)CC2)S(=O)(=O)c2ccc(C)cc2)cc1	-9.0%	-4.1%	-11.5	8.2%	18.7%	17.4%
CCOc1ccc(-n2c(SC(C)C)nc3c(c2=O)SCC3)cc1	16.4µM*	?	-2.3	?	-21.0%	-15.8%
CCOC(=O)c1c(NC(=O)CSc2c[nH]c3ccccc23)sc2c1CCC2	13µM*	17.9%	-21.7	?	?	?
CCOc1cc(C(=O)Nc2ccc(N3CCOCC3)cc2)cc(Br)c1OC	25.9µM*	-14.3%	-0.4	?	?	?
Cc1cc(NC(=O)COc2ccccc2)ccc1Cl	-13.9%	?	-13.3	-8.2%	8.0%	-1.3%
COCc1ccc(-c2c(-c3ccc(OC)cc3)oc(=O)c3cc(OC)c(OC)cc23)cc1	23.1µM*	-8.5%	28.1	?	-14.7%	-9.8%
Cc1ccc(-c2[nH]ncc2C(=O)c2ccc(Br)cc2)c(O)c1	?	-3.1%	-82.0*	?	?	?
O=C(CN(Cc1ccco1)Cc1ccco1)Nc1cc(S(=O)(=O)N2CCCCC2)ccc1Cl	11.6µM*	25.9µM*	-25.8	13µM*	?	-7.4%
Oc1ccc(-c2sc(Nc3ccccc3)n[n+]2-c2ccc(F)cc2)cc1	-10.7%	38.2%	16.3	-10.2%	0.9%	-0.3%
O=C(Nc1cccc(Cl)c1)N1CCCC1	25.9µM*	18.1%	-18.3	16.4µM*	5.9%	14.6%
CCOc1ccc(OCC)c(NC(=O)CSc2nc3c(c(=O)n(C)c(=O)n3C)n2CC)c1	23.1µM*	?	1.1	?	-9.2%	4.4%
COc1cc(C(=O)C(=O)c2cc(OC)c(O)c(OC)c2)cc(OC)c1O	-4.2%	-0.3%	5.4	-5.4%	3.2%	-0.4%
